# Experimental data: PubChem BioAssay AID1671192 (National Center for Advancing Translational Sciences (NCATS), 2021)
# Results filed as inconclusive are left out. Active and inactive are the calls of the source. The call rests on the fitted dose curve; in most records, active means well fitted curve in the direction sought with a large enough effect; inconclusive means small, poorly fitted or top-dose-only effect, or another doubt; inactive means no such curve, though single readings can be large or run the other way.
# Molecular target: Polyunsaturated fatty acid lipoxygenase ALOX15 (Homo sapiens) (UniProt P16050)
# Sequence (P16050 whole entry, looked up): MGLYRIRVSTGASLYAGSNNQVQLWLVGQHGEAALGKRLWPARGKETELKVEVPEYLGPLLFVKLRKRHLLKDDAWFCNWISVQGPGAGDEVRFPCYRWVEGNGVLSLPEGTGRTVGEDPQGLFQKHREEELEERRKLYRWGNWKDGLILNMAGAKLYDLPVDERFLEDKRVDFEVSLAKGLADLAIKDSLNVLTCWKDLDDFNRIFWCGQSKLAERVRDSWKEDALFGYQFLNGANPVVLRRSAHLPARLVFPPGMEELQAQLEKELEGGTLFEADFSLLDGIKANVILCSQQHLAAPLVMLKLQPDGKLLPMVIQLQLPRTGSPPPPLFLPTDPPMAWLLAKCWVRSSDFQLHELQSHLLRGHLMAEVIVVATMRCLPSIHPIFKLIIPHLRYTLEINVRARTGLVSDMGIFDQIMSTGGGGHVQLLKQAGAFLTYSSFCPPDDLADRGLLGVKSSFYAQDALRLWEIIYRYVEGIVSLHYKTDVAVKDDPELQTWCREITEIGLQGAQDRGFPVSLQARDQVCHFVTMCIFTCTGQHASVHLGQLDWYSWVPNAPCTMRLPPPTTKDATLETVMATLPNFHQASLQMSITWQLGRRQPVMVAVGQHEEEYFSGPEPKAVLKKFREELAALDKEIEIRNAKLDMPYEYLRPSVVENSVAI
# Assay: Counterscreen qHTS for inhibitors of human arachidonate 12S-lipoxygenase (ALOX12): ALOX15 Assay
# Conditions: purified ALOX15 enzyme activity; series mostly up to 110 µM
# In short: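 Xylenol orange–ferric complex formation, read as the 573 nm to 405 nm absorbance ratio, tracks product from 50 uM arachidonic acid turned over for 30 min at RT. Enzyme is 40 nM ALOX15, pH 7.5 HEPES buffer, compound-preincubated 15 min.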
row,Structure (SMILES),outcome
1,CN1CC(=O)N(C2CCCNC2)Cc2c(NC3CCCCC3O)ncnc21 (stereo not drawn),inactive
2,CN(C)C(=O)N1Cc2ccccc2OC2(CCN(C(=O)Cc3cnc[nH]3)CC2)C1,inactive
3,O=C(O)C1=NOC2CN(Cc3c(F)cccc3Cl)CC12 (stereo not drawn),inactive
4,COc1ccc(-c2cc(C(=O)NCC(C)C)c3c(C4CCCN4)noc3n2)cc1 (stereo not drawn),inactive
5,COc1ccc(CNc2ncnc3c2CN(C2CCNCC2)C(=O)CN3C)cc1OC,inactive
6,Cc1ccccc1N(C)C1CN(C(=O)OC(C)(C)C)C1,inactive
7,CN1CC(=O)N(C2CCC2)Cc2c(NC3CCNCC3)ncnc21,inactive
8,COc1cccc(N2C(=O)NC(=NC3CCCCC3)C23CCCN([S+](=O)([O-])c2cccc(C(F)(F)F)c2)C3)c1 (stereo not drawn),inactive
9,O=C(N1CCOCC1)N1CCn2c(nnc2-c2cncc(Br)c2)C1,inactive
10,Cn1nc(C2CCCN2)c2c(C(=O)NCc3ccc(F)cc3)cc(C3CC3)nc21 (stereo not drawn),inactive
11,O=C1NCc2ccccc2CC12CCN(Cc1cnc3ccccc3c1)C2 (stereo not drawn),inactive
12,COc1cccc(O)c1CN1CCCC12Cc1ccccc1CNC2=O (stereo not drawn),inactive
13,O=C(NC1CCCC1)c1cc(C2CC2)nc2onc(C3CCCN3)c12 (stereo not drawn),inactive
14,CNCc1cccc(Oc2ccccc2)c1,inactive
15,CN1CC(=O)N(C2CCCNCC2)Cc2c1ncnc2N1CCN(Cc2ccccc2)CC1 (stereo not drawn),inactive
16,COc1cc(OC(F)(F)F)ccc1C(=O)NCc1nnc2n1C(C(=O)O)CC2 (stereo not drawn),inactive
17,N#Cc1ccc(CN2CCC3(CC(c4cccc(C(F)(F)F)c4)=NO3)C2)cc1 (stereo not drawn),inactive
18,O=C(c1ccccc1)N1CCC2(CC1)C(=O)NCN2C(=O)Cc1ccccc1,inactive
19,O=C(c1ccc2c(c1)OCO2)N1CCCC2(CC(c3ccccc3)=NO2)C1 (stereo not drawn),inactive

row,Structure (SMILES),outcome
1,O=C(O)c1ccc(-c2cnccn2)cc1,inactive
2,O=C(c1cc(C2CC2)nc2c1c(C1CCCN1)nn2-c1ccccc1)N1CCOCC1 (stereo not drawn),inactive
3,O=C(NCc1ccc(Cl)nc1)c1cn2c(n1)CN(C(=O)c1ccccc1)CC2,inactive
4,NCC(=O)N1CCC2(CC1)CN(C(=O)Cc1cccc(Cl)c1)CCO2,inactive
5,Cc1ccc(CCN2CCC3(Cc4ccccc4CNC3=O)C2)cc1 (stereo not drawn),inactive
6,C[C@H](C(=O)N1Cc2ccccc2CC2(CCN(C)C2)C1)c1ccccc1 (stereo partly drawn),inactive
7,O=C1NCc2ccccc2CC12CCN(Cc1c[nH]c3ccccc13)CC2,inactive
8,O=C(NC1CC1)c1cc(-c2ccccc2C(F)(F)F)nc2onc(C3CCNC3)c12 (stereo not drawn),inactive
9,COc1ccccc1NC1CN(C(=O)OC(C)(C)C)C1,inactive
10,CN1CC(=O)N(C2CCCNC2)Cc2c(NCCc3ccccc3F)ncnc21 (stereo not drawn),inactive
11,Cc1ccc(-c2cccc(CN3CCCC(c4nc5ccc(F)cc5c(=O)[nH]4)C3)c2)c(C)c1 (stereo not drawn),inactive
12,COc1ccc(CN2CCC3(CC(c4cccc(C(F)(F)F)c4)=NO3)C2)cc1 (stereo not drawn),inactive
13,O=Cc1ccc(-c2ccc(F)cc2)cc1,inactive
14,O=C(N1CCCC1)N1CCCC(c2nnc3n2CCNC3)C1 (stereo not drawn),inactive
15,Fc1ccc(CN2CCC3(CC(c4cccc(C(F)(F)F)c4)=NO3)C2)cc1 (stereo not drawn),inactive
16,O=C1NC2(Cc3ccccc31)CN(C(=O)c1ccccc1F)C2,inactive
17,CN1CC(=O)N(C2CCCNCC2)Cc2c(NCc3ccc4c(c3)OCO4)ncnc21 (stereo not drawn),inactive
18,CCc1nc2c(c(-c3ccc(OC)cc3)n1)CCN(Cc1ccc(OC)cc1)CC2,inactive
19,CNCc1sc2ccccc2c1C,inactive
